# Sampled rows, rich in hits. Any-hit rate of the full collection: about 1.2%.
# Phagocytosis inh: blocks phagocytosis by macrophages; AID 1029; actives 0.07% (n = 110,000); J774A.1 macrophage IgG-bead phagocytosis, imaging; inhibition, % at 5 µM;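 active = inhibition above the mean of the plate negative controls plus 5 SD, cut at about 13% in these data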;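 also: phagocytic index as fraction of beads internalized from green versus red external bead signal; plate controls were DMSO negative control for no effect and cytochalasin-D positive control for full effect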
# Smad3 inh: blocks human Smad3 binding to FoxH1 peptide; P84022; TR-FRET Smad3/Dy647-FoxH1 peptide binding, europium anti-His; inhibition, % at 25 µM; actives 0.29% (n = 88,000); AID 630;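 active = compounds that reduce the energy-transfer binding signal between the protein and its labelled peptide by more than half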;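 also: 0% = Smad3 plus labelled peptide maximal FRET and 100% = peptide-only background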
# Target sequence (P84022 whole entry, looked up): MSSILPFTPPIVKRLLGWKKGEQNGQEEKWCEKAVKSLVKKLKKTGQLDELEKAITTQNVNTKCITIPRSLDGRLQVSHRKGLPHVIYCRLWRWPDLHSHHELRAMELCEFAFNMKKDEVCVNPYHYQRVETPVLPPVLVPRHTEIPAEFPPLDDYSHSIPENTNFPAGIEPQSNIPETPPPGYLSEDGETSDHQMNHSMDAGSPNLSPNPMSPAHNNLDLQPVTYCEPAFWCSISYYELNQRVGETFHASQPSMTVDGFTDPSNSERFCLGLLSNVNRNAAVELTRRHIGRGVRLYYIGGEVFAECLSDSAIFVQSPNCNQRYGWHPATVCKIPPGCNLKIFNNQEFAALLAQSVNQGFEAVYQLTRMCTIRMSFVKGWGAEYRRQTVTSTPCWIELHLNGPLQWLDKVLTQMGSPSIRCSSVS
# CD11b adhes enh: CD11b/CD18-fibrinogen binding enhancement; AID 1499; actives 0.07% (n = 93,000); P05107+P11215; activation, % at 10 µM; K562 CD11b/CD18 adhesion to fibrinogen, ATPlite luminescence;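 active = 10 µM primary screen giving 50% or more activity, confirmed by 40% or more on retest at that dose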
# MRP resist rev: MRP-mediated drug resistance reversal | actives 0.04% (n = 85,000) | differential viability (reversal), % at 10 µM | H69AR cells + 2 uM doxorubicin, CellTiter-Glo, 72 h | AID 602;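 active = viability drop by adding the cancer drug above about 55%, with treated viability meeting a 40% cutoff, limit read from the data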;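 also: viability without doxorubicin minus viability with 2 µM doxorubicin for each compound; larger differential means the compound sensitizes cells more to doxorubicin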
# MRP1 act: MRP-1 activation | H69AR cells + doxorubicin, viability rescue, CellTiter-Glo | viability increase, % at 10 µM | actives 0.61% (n = 140,000) | AID 799;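 active = viability gain under doxorubicin at or above a set limit, the compound median plus 3 SD, cut at about 4.7% in these data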;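 also: MRP-1 overexpressing cells given doxorubicin 25 µM after compound pretreatment; 18-22 h compound pretreatment then 72 h with doxorubicin before readout; 0% = doxorubicin-only wells and 100% = vehicle-treated cells without doxorubicin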
# Mac1 fbg inh: inhibitors of human CD11b/CD18 binding to fibrinogen; AID 1497; actives 0.54% (n = 93,000); K562 CD11b/CD18 adhesion to fibrinogen, ATPlite luminescence; Mn2+ added to activate the integrin; inhibition, % at 10 µM;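 active = primary inhibition of 50% or more at 10 µM, then 40% or more on retest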
# Active calls of the source: *; nt = no result given; [ ] = dose if it differs, or a comment.
SMILES,Phagocytosis inh,Smad3 inh,CD11b adhes enh,MRP resist rev,MRP1 act,Mac1 fbg inh
O=C(CCCn1c(=O)[nH]c2ccsc2c1=O)NCc1cccs1,nt,5,nt,4,0,nt
CCn1c(C)c(C)c2cc(C(=O)Nc3cccc(Cl)c3)ccc21,nt,nt,nt,nt,6.5*,nt
COc1ccc(Cl)cc1C(=O)Nc1ccc2c(c1)OCO2,-1,-8,-4,-6,15*,6
NC(N)=N/N=C/c1ccc(O)c(C(=O)O)c1,nt,18,nt,nt,nt,nt
CCCCCCCCC[n+]1cccc2c3ccccc3ccc21,-2,nt,-10,nt,-6,106*
CCOC(=O)C1C(=O)NC(SCC(N)=O)=C(C#N)C1c1ccccc1OCC (stereo unspecified),2,4,0,11,-3,-9
Cc1cc(C)c(S(=O)(=O)/N=C2\C=CC(=O)C(Cl)=C2)c(C)c1,nt,5,27,15,-1,67*
Nc1ncnc2nn([C@H]3O[C@@H](CO)[C@H](O)[C@H]3O)nc12,nt,-4,nt,nt,nt,nt
Nc1ccc2c(c1)C(=O)C(=O)c1ccccc1-2,1,73*[fluorescence artefact?],-6,-1,-3,11
O=C1c2ccccc2C(=O)N1CC1c2ccccc2CCN1C(=O)C1CCCCC1 (stereo unspecified),0,18,2,-3,-1,-53
C/C(=N\Nc1ccc2ccccc2n1)c1ccccc1O,nt,9,nt,nt,nt,nt
O=C(O)c1cc(=O)[nH]c(SCc2ccccc2)n1,nt,-5,nt,nt,nt,nt
COc1ccc(Cn2c(SCc3ccccc3C)nc3cc(OC)c(OC)cc3c2=N)cc1,-2,nt,135*,nt,-7,-3
CC(C)N(CCCNC(=O)CC1Oc2ccccc2NC1=O)Cc1ccccc1 (stereo unspecified),0,-6,-1,-3,-3,-1
CC(C)CSC[C@@H]1O[C@H](n2cnc3c(N)nccc32)[C@H](O)[C@H]1O,nt,13,nt,nt,nt,nt
CCOC(=O)N1CCC(NC(=O)C2CCN(S(=O)(=O)c3cccs3)CC2)CC1,44*,5,-1,12,-1,-21
CCCCCCN1C2=NCCN2c2ccccc21,1,17,0,7,-4,-7
COc1ccc([C@H]2[C@H](C(=O)C(C)(C)C)N3N=Cc4ccccc4C3[C@]23N=C(c2ccccc2)OC3=O)cc1 (stereo partly specified),-1,-2,0,0,-1,-3
COc1ccc(-c2noc(CCC(=O)NCCCN3CCC(Cc4ccccc4)CC3)n2)cc1,-1,11,-4,-13,-2,61*
CCOC(=O)c1nnc(-c2ccccc2)nc1Oc1ccccc1Cl,-1,nt,0,nt,5.2*,-2
COc1ccc([C@H]2[C@H](C(=O)C(C)(C)C)N3N=Cc4ccccc4C3[C@]23N=C(c2ccccc2)OC3=O)cc1OC (stereo partly specified),2,-1,91*,2,-3,-3
CC(C)Oc1ccc(CSC(=N)N)cc1,nt,nt,nt,nt,7.9*,nt
O=CN[C@@H](Cc1cnc[nH]1)C(=O)O,nt,0,nt,nt,nt,nt
O=C(O)CC[C@]1(C(=O)O)CCC(=O)c2ccccc21,nt,-23,nt,nt,nt,nt
CNc1sc(C(=O)c2cccs2)c(N)c1-c1nc2ccccc2s1,0,3,22,-14,9.0*,2
SMILES,Phagocytosis inh,Smad3 inh,CD11b adhes enh,MRP resist rev,MRP1 act,Mac1 fbg inh
O=C1CC(N2CCCN(C3CC(=O)N(c4ccc(F)cc4)C3=O)CC2)C(=O)N1c1ccc(F)cc1 (stereo unspecified),1,-3,1,9,8.3*,9
Cc1ccc(-c2nc(CSCC(=O)N3CCN(c4ccccn4)CC3)c(C)o2)cc1,nt,6,-14,-7,-2,88*
COc1ccc(OCc2cccc(C(=O)O)c2)cc1,0,nt,-4,nt,-3,-24
CC(Sc1nncn1C)C(=O)Nc1ccc(Cl)cn1 (stereo unspecified),-11,nt,0,nt,4.9*,-7
COCc1nnc(NC(=O)c2cc(OC)c(OC)cc2[N+](=O)[O-])s1,-2,nt,nt,nt,-2,nt
Nc1ccc(N(S(=O)(=O)c2ccccc2)S(=O)(=O)c2ccccc2)c(Cl)c1,nt,87*,nt,nt,nt,nt
C=CCNc1ncnc2c1[nH]c1ccc(Cl)cc12,-2,2,-5,-17,-2,87*
COc1ccc(NC(=O)CC2C(=O)N(c3ccc(F)cc3)C(=S)N2NC(=O)c2ccc(Cl)cc2)cc1 (stereo unspecified),-3,nt,nt,nt,4.8*,nt
COc1ccc(Br)cc1/C(C)=N/NC1=NCCN1,3,4,-6,-25,-2,74*
COc1ccc(C(=O)NCc2ccccc2)cc1Br,-8,nt,0,nt,2,0
Nc1ccccc1CCCC(=O)O,nt,7,nt,nt,nt,nt
CN(Cc1ccccc1)c1oc(COc2ccccc2F)nc1C#N,1,-15,-4,3,7.4*,10
Cc1cccc(-n2ncc3c(N4CC(C)CC(C)C4)ncnc32)c1 (stereo unspecified),0,7,-5,-6,5.3*,9
C/C(N[O-])=C(\C)[N+]([O-])=[Co].CC(=N\[O-])/C(C)=N/[O-].O[C@@H]1[CH-]CCCC1.c1ccncc1,nt,71*,nt,nt,nt,nt
O=C(NCC1c2ccccc2CCN1C(=O)CN1CCOCC1)C1CCCCC1 (stereo unspecified),-2,63*[fluorescence artefact?],-1,3,0,-15
CCOc1ccc(NC(=O)N2CCC(n3c(=O)[nH]c4ccccc43)CC2)cc1,0,-6,1,-16,5.6*,-1
CCOC(=O)c1ccc(N2Cc3ccccc3C2)cc1O,-2,2,68*,6,1,3
Cc1nc2cc3nc(C(F)(F)F)[nH]c3cc2[nH]1,-6,nt,nt,nt,2,nt
Cc1nc(=O)c(-c2ccccc2)c(C)n1-c1ccc(S(N)(=O)=O)cc1,-3,-3,-1,9,6.8*,9
CCOc1ccccc1NC(=O)CC1NCCNC1=O (stereo unspecified),nt,-2,nt,2,-1,nt
CCCCCCCCCCCCCCCC[n+]1ccc(/C=N/O)cc1,8,nt,nt,nt,-6,nt
COc1ccc(Cn2c3ccc(OC)cc3c3nc4ccccc4nc32)cc1,-13,nt,23,nt,-6,0
O=C(Nc1c(-c2ccccc2)nc2sccn12)c1ccccc1,2,51*,0,11,-1,36
CC(C)Cn1c2c(c(O)c(C(=O)Nc3ccc(F)cc3)c1=O)CCCC2,-1,-5,0,-9,6.3*,4
CCOC(=O)c1sc(NC(=O)c2cc(-c3ccccc3C)nc3ccccc23)c(C#N)c1C,2,nt,-7,nt,-7,93*
O=C(NCCN1CCN(Cc2ccccc2Cl)CC1)Nc1ccccc1,nt,-8,nt,9,-3,nt
CCOC(=O)c1nnc(-c2ccccc2)nc1NC,nt,nt,nt,nt,-2,nt
c1ccc2c(CC3NCCN3)cccc2c1,nt,-4,nt,nt,nt,nt
CC1CCC/C(=N\NC(=O)COc2ccccc2Cl)C1 (stereo unspecified),-6,nt,-3,nt,-2,5
